# Laboratory results reported in PubChem BioAssay AID504941 (Broad Institute, 2011).
# The campaign covered roughly 1,200 compounds. About 170 (14%) were called active. A selection follows. Potency and affinity values are given separately. Values without a mark were called inactive. How the calls were made is not given here.
# Assay: twin-arginine translocation blockade, bacterial reporter – cherry-pick, set 2, plate reader, dose response (AID 504941)
# Conditions: E. coli Tat transport reporter; series mostly up to 38 µM; activity change, negative = inhibition: at the top concentration
row,Structure (SMILES),"activity change, negative = inhibition [%]"
1,N#Cc1ccccc1S(=O)(=O)N1CCN(CC(=O)Nc2ccnn2C2CCCC2)CC1,12.7
2,CCN(CC)C(=O)CSc1nc2ccccc2o1,8.86
3,COC(=O)c1ccc(C2CC(=O)Nc3cc(OC)c(OC)cc32)cc1 (stereo not given),1.38
4,Cc1ccc(S(=O)(=O)N2CCOCC2)cc1NC(=O)c1cc2ccccc2oc1=O,10.6
5,Cc1ccc(NC(=O)/C(=C/c2cccc([N+](=O)[O-])c2)NC(=O)C2CCCCC2)c(C)c1,19.2
6,COc1ccc(CN2CSC(=S)N(Cc3ccccc3)C2)cc1,0.18
7,Nc1cc(N)nc(SCc2ccc(Cl)cc2)n1,2.74
8,O=C(CCCCCNC(=O)c1ccccc1)C[N+](=O)[O-],9.54
9,COCCCNc1nc2c(c(=O)[nH]c(=O)n2C)n1CC(O)COc1cccc(C)c1 (stereo not given),-25.7
10,COc1ccc(NC(=O)c2ccc(Oc3ncccn3)cc2)cc1,9.5
11,Cn1c(N)c(C(=O)COC(=O)CCCN2C(=O)c3ccccc3C2=O)c(=O)n(C)c1=O,13.1
12,O=C(CN1CCN(c2ccccc2F)CC1)NC(=O)NCc1ccccc1,37.5
13,COc1ccc(-c2cc(C(F)(F)F)c3c(n2)sc2c(O)cc(=O)[nH]c23)c(OC)c1,3.85
14,Nc1ccccc1S(=O)(=O)NC1=NCCCCC1,7.97
15,CC1CCN(C(=O)c2[nH]cnc2C(=O)N[C@@H](C)C(=O)OC(C)(C)C)CC1,-3.97
16,CC(C)(C)OC(=O)NCC(=O)N1CCC(C(=O)O)CC1,0.797
17,O=C(NCc1ccccc1)c1nc[nH]c1C(=O)N1CCN(c2ccccc2)CC1,-1.54
18,CC(=O)Nc1ccc(NS(=O)(=O)c2ccc3ccccc3c2)cc1,17.6
19,CCc1ccc(N2CC34C=CC(O3)C(C(=O)OC(C)C)C4C2=O)cc1 (stereo not given),11.4
20,COc1ccc(N=Cc2nc(-c3ccccc3)oc2OC(=O)c2ccccc2)cc1,-7.66
21,COC(=O)c1c(NC(=O)C(=O)NCCCN2CCOCC2)sc2c1CCCC2,23.1
22,Cc1nn2c(SCC(=O)c3cccs3)cc(C(C)(C)C)nc2c1-c1ccccc1,18.4
23,O=C(O)c1ccc(NS(=O)(=O)c2cc(C(=O)O)ccc2Br)cc1,-5.5
24,CC(C)(C)c1ccc(C(=O)n2cnc3ccccc32)cc1,-4.98
25,Cc1ccc(CNC(=O)C2CCCN2C(=O)Nc2ccccc2)cc1 (stereo not given),6.34
26,O=C(O)C1CCCCN1S(=O)(=O)c1ccc(Cl)s1 (stereo not given),3.43
27,Cc1ccc(-n2nnnc2-c2cnc3cc4c(cc3c2C)OCO4)cc1,5.42
28,Cc1ccc2nc(NNC(=O)c3ccc(S(=O)(=O)N4CCc5ccccc5C4)cc3)sc2c1,24.4
29,O=C(CSc1nnc(-c2ccccc2)n1C1CCCCC1)N1CCCC1,14.9
30,Cc1ccnc(NS(=O)(=O)c2ccc(NS(=O)(=O)c3ccccc3)cc2)n1,-7.87
